TAG inh: inhibitors of triacylglycerol accumulation, primary screen, cell-based, uHTS, fluorescence, H9c2; H9c2 cells, Nile Red lipid (TAG) fluorescence; cells loaded with 200 µM oleic acid; inhibition, % at 12.5 µM; hit rate 0.66% among 230,000;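 active means pattern-corrected inhibition of lipid staining of at least 50% with the nuclear-stain viability signal not falling by more than 50%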
MIN6 prolif: inducers of MIN6 beta-cell proliferation, primary screen, ATP luminescence, uHTS. MIN6 cells proliferation, ATPlite luminescence, 48 h; cells starved in 0.2% serum; 100% = growth in 10% serum. proliferation, % at 10 µM. hit rate 0.29% among 330,000;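 active means compounds whose signal lies at least 3.5 SD above the mean of all wells on their plate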
CHT block: inhibitors of human choline transporter CHT; High affinity choline transporter 1 (Homo sapiens), Q9GZV3; CHT-expressing cells, membrane potential dye, choline response; active compounds read low; B-score at 10 µM; hit rate 0.86% among 310,000; AID 488975, 2010;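 active means B-score over 3 SD under the library average, and starting fluorescence ratio not unusually high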;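 further: choline stimulus applied at its EC90 after an EC20 pre-addition; B-score computed on integrated fluorescence ratio after choline addition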
Target sequence (Q9GZV3 whole entry, looked up): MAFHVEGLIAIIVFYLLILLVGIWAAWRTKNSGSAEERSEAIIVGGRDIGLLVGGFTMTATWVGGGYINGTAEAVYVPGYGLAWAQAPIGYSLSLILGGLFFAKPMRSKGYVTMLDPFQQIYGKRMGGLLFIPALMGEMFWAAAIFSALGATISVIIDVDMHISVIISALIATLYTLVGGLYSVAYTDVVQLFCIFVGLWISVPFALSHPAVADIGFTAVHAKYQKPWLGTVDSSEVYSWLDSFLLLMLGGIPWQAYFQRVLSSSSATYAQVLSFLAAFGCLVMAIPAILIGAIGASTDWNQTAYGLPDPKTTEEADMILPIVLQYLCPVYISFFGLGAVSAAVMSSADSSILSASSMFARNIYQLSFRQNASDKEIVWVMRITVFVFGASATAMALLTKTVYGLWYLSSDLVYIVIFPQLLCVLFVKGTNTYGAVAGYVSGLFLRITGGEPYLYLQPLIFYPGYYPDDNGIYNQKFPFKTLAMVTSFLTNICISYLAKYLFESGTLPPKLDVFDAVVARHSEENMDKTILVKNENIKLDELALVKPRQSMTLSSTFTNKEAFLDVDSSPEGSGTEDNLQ
CHT PAM: CHT positive allosteric modulators, primary screen, cell-based, membrane potential dye, choline EC20 | High affinity choline transporter 1 (Homo sapiens), Q9GZV3 | CHT-expressing cells; active compounds read high; LV-AA mutant CHT in HEK293 cells | B-score at 10 µM | hit rate 0.49% among 310,000 | AID 488977, 2010;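 active means initial fluorescence not abnormally high and integrated response B-score, plate-corrected, over 3 SD above library mean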
CHT block conf: CHT inhibitors, confirmation, cell-based, membrane potential dye, duplicate | shares compounds with CHT block | CHT-expressing cells, choline membrane potential dye; LV-to-AA substituted CHT, HEK293 cells | CHT activity remaining % of control (active compounds read low), % at 10 µM | hit rate 70% among 2,400 | AID 493221, 2011;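 active means choline transporter activity left, mean of duplicates at 10 µM, below buffer-only control mean minus 3 SD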;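 further: depolarization triggered by choline at its EC90 following an EC20 pre-addition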
HEK293 CHT ctr: membrane potential effects in parental HEK293, counter-screen for CHT inhibitor project, cell-based, membrane potential dye; shares compounds with CHT block; choline response; active = decrease or increase beyond buffer ±3SD; membrane potential ratio readout (active if shifted either direction beyond buffer ±3SD; no single direction) at 10 µM; hit rate 4% among 2,400;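 further: parental cells lack the transporter so any hit is non-specific; ratio is peak minus trough fluorescence over baseline after EC90 choline challenge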
Numbers stand for hits; - = inactive; . = no result shown. The list is not random: actives were taken first. Their share in the collection is about 1.7%.

SMILES	TAG inh	MIN6 prolif	CHT block	CHT PAM	CHT block conf	HEK293 CHT ctr
Nc1nn(-c2ccccc2)c(N)c1N=Nc1ccc2c(c1)OCO2	.	-	-	-	.	.
O=C(Nc1nc2ccc(S(=O)(=O)N3CCCCC3)cc2s1)c1cccnc1	.	-	-5.46	-	49.2%	-
CSc1nc(Cl)cc(N2CCOCC2)n1	-	-	-	-	.	.
O=C(NCCO)C1(c2ccccc2)CCCC1	-	-	-	-	.	.
CCc1ccc(-n2c(C)cc(/C=N/NC(=O)OC)c2C)cc1	.	-	-8.63	-	61.7%	-
OCCOc1cccc(CN2CCC(CO)(CCOc3ccccc3)CC2)c1	.	-	-10.2	-	-	-
O=c1c2ccccc2[nH]c(=S)n1CCN1CCCCC1	-	-	-11.6	-	40.2%	-
O=C(Nc1ccc(S(=O)(=O)Nc2nccs2)cc1)c1c(F)c(F)c(F)c(F)c1F	-	-	-5	-	35%	-
Cc1noc(C)c1CSc1nnc2n(-c3ccccc3)c(=O)c3ccccc3n12	-	-	-	-	.	.
CCc1ccc(CNC(=O)CCCC(=O)n2nc(C)c3ccccc32)cc1	.	-	-	-	.	.
CC(=NNC(=S)N(Cc1ccccn1)Cc1ccccn1)c1cnccn1	-	.	.	.	.	.
COc1ccc(S(=O)(=O)Nc2ccccc2N2CCOCC2)cc1OC	-	-	.	.	.	.
CC(C)(C)c1ccc(C(=O)Nc2ccc(NC(=O)C(=O)O)cc2)o1	-	-	-	-	.	.
C=CCn1c(SCc2ccc(F)cc2)nc2c1c(=O)[nH]c(=O)n2C	-	-	-6.03	-	-	-
Cn1ccnc1Sc1ccc(C=O)cc1[N+](=O)[O-]	-	-	-6.3	-	-	-
COc1ccc(CNC(=O)COC(=O)c2cc3ccccc3o2)cc1	-	-	.	.	.	.
Cc1ccc(NS(=O)(=O)c2c(C)[nH]c(C)c2C(=O)N2CCCCC2)c(Br)c1	.	-	-	-	.	.
Cc1cc2ccccc2n1CCNC(=O)C1CCCCC1	-	-	-	-	.	.
CCn1c(CNc2ccc(Cl)cc2)nnc1SCC#N	.	-	-	-	.	.
Cc1cc(C)n2nc(C(=O)OCC(=O)N3CC(C)CC(C)C3)nc2n1 (centres undefined)	-	-	-	-	.	.
COc1ccc(NC(=S)NNC(=O)CNc2ccc(Cl)cc2)cc1	.	-	-	-	.	.
Cn1c(SCc2nc3ccccc3s2)nnc1-c1cccs1	.	-	-5.1	-	56.2%	-
Cc1cc(C(=O)Cn2ncc(Cl)c(Cl)c2=O)c(C)n1CC(F)(F)F	.	-	-5.61	-	44.5%	-
O=C(Oc1cccccc1=O)c1ccccc1	.	-	-6.9	-	-	-
O=C(NC1CCCCCCC1)c1ccc(CNc2c(N3CCOCC3)c(=O)c2=O)cc1	-	-	-9.37	-	12.8%	-
SMILES	TAG inh	MIN6 prolif	CHT block	CHT PAM	CHT block conf	HEK293 CHT ctr
COC(=O)c1c(NC(=O)Cc2cccs2)sc(C)c1C	.	-	-	-	.	.
COc1ccc(CCNC(=O)C(=O)NCC2OCCN2S(=O)(=O)c2cc(F)ccc2F)cc1OC (centres undefined)	-	-	-	-	.	.
CNc1cc(Cl)nc(SC)n1	-	-	-11.7	-	-0.4%	-
Cc1ccccc1C(=O)NNC(=S)NC(=O)c1ccc(Cl)cc1Cl	.	-	-9.25	-	45.2%	-
COC(=O)c1cc(C)nc(Nc2nc(C(N)Cc3ccc(Cl)cc3)cs2)n1 (centres undefined)	-	.	.	.	.	.
COC(=O)COc1ccc(S(=O)(=O)N2CCN(c3ccccc3F)CC2)cc1	-	-	-5.2	-	-	-
Cc1ccc2ncc(S(=O)(=O)c3ccccc3)c(N3CCCCC3C)c2c1 (centres undefined)	-	-	-6.22	-	-	-
Cc1c(NCc2cc(Cl)cc(Cl)c2O)c(=O)n(-c2ccccc2)n1C	-	-	-5	-	-	-
CC/C(=N\N=C(/CC)c1ccccc1N)c1ccccc1N	-	-	-	-	.	.
CCNC(=O)C1(c2ccccc2)CCCC1	-	-	-6.83	-	-	-
CCSc1nnc(NC(=O)C(C)(C(F)(F)F)C(F)(F)F)s1	.	-	-8.8	-	70%	-
COc1cc2c(cc1OC)C(/C(C#N)=N\O)=NC(C)(C)C2	.	-	-	-	.	.
CCn1cc(C(=O)N(CCC(C)C)c2c(N)n(Cc3ccccc3)c(=O)[nH]c2=O)c(=O)c2ccc(C)nc21	-	-	-10	-	50%	-
Cc1ccccc1Nc1c(-c2ccncc2)nc2ccc(Br)cn12	.	-	-6.92	-	50.8%	-
Oc1ccc(-c2nc(-c3ccc(O)c(O)c3)cs2)cc1	-	-	-5.03	-	67.8%	-
COC(=O)C(CC(=O)c1ccccc1)CC(=O)c1ccccc1	.	-	-5	-	-	-
NC(=O)CSc1nnc(-c2cccs2)n1Cc1ccco1	-	-	-	-	.	.
CCOC(=O)c1nc2cc3n(c(C)c-2c1C)C(C)C(C)=C3C (centres undefined)	-	-	-	-	.	.
COC(=O)c1ccc2c(=O)n(CCN3CCOCC3)c(=S)[nH]c2c1	.	-	-	-	.	.
CCCNC(=O)N1CCCC(C(=O)c2cccc(Cl)c2)C1 (centres undefined)	-	-	-5.24	-	59.9%	-
CC(Nc1cc(N2CCNCC2)ccc1[N+](=O)[O-])c1ccccc1 (centres undefined)	-	-	-6.4	-	35%	2.7
Cc1onc(-c2ccccc2Cl)c1C(=O)Oc1cccc2cccnc12	-	-	-5.5	-	-	-
CCN1CCC(Nc2ccnc3cc(Cl)ccc23)CC1	.	-	-6.6	-	-	4.2
CS(=O)(=O)n1nc(OC(=O)c2cccc3ccccc23)cc1N	-	-	-5.45	-	63.1%	-
C[C@H]1COC(=O)[C@H](Cc2ccc(F)cc2)C/C=C\C[C@@H](CC(=O)N(CCO)Cc2ccccc2)C(=O)N1	-	-	.	.	.	.
Cc1ccc(OCC(=O)NNC(=S)NC(=O)C(C)(C)C)c(Br)c1	-	-	-10.1	-	54.7%	-
